From the supplement of paper PMC4466140

What was measured:
Assay in all cases: SPOT peptide array binding signal intensity (averaged, normalized) (arbitrary units (background-subtracted, floor 0; scale differs between SH3 domains)); higher = stronger binding of the SH3 domain to the peptide
AgAbp1 = molecular target: AgAbp1
Summary of the method: (§1)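 SH3 domains from four yeast species were expressed as GST fusions in E. coli BL21(DE3) and purified on glutathione Sepharose. Each was incubated at 10 μg/ml overnight at 4°C in TBS-based blocking buffer on cellulose membranes bearing synthetic 15-mer peptides, in which serines replaced cysteines. Bound protein was detected with anti-GST antibody, an HRP anti-mouse secondary and luminol, then imaged and quantified with Genespotter. The binding signal is the normalized, background-subtracted spot intensity averaged over replicates, in arbitrary units that are not the same from one domain to another.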

AgBbc1 = molecular target: AgBbc1
Summary of the method: as §1

AgBem1-D1 = molecular target: AgBem1-D1
Summary of the method: as §1

AgBzz1-D1 = molecular target: AgBzz1-D1
Summary of the method: as §1

AgBzz1-D2 = molecular target: AgBzz1-D2
Summary of the method: as §1

AgCyk3 = molecular target: AgCyk3
Summary of the method: as §1

AgFus1 = molecular target: AgFus1
Summary of the method: as §1

AgHof1 = molecular target: AgHof1
Summary of the method: as §1

AgHse1 = molecular target: AgHse1
Summary of the method: as §1

AgLsb1 = molecular target: AgLsb1
Summary of the method: as §1

AgLsb4 = molecular target: AgLsb4
Summary of the method: as §1

AgMyo5 = molecular target: AgMyo5
Summary of the method: as §1

AgNbp2 = molecular target: AgNbp2
Summary of the method: as §1

AgRvs167 = molecular target: AgRvs167
Summary of the method: as §1

AgSho1 = molecular target: AgSho1
Summary of the method: as §1

AgSla1-D1-D2 = molecular target: AgSla1-D1-D2
Summary of the method: as §1

AgSla1-D3 = molecular target: AgSla1-D3
Summary of the method: as §1

CaAbp1-D1 = molecular target: CaAbp1-D1
Summary of the method: as §1

CaAbp1-D2 = molecular target: CaAbp1-D2
Summary of the method: as §1

CaBbc1 = molecular target: CaBbc1
Summary of the method: as §1

CaBem1-D1 = molecular target: CaBem1-D1
Summary of the method: as §1

CaBzz1-D1 = molecular target: CaBzz1-D1
Summary of the method: as §1

CaBzz1-D2 = molecular target: CaBzz1-D2
Summary of the method: as §1

CaCyk3 = molecular target: CaCyk3
Summary of the method: as §1

CaFus1 = molecular target: CaFus1
Summary of the method: as §1

CaHof1 = molecular target: CaHof1
Summary of the method: as §1

CaHse1 = molecular target: CaHse1
Summary of the method: as §1

CaLsb1 = molecular target: CaLsb1
Summary of the method: as §1

CaLsb4 = molecular target: CaLsb4
Summary of the method: as §1

CaMyo5 = molecular target: CaMyo5
Summary of the method: as §1

CaNbp2 = molecular target: CaNbp2
Summary of the method: as §1

CaRvs167 = molecular target: CaRvs167
Summary of the method: as §1

CaRvs167-3 = molecular target: CaRvs167-3
Summary of the method: as §1

CaSho1 = molecular target: CaSho1
Summary of the method: as §1

CaSla1-D1-D2 = molecular target: CaSla1-D1-D2
Summary of the method: as §1

CaSla1-D3 = molecular target: CaSla1-D3
Summary of the method: as §1

ScAbp1 = molecular target: ScAbp1
Summary of the method: as §1

ScBbc1 = molecular target: ScBbc1
Summary of the method: as §1

ScBem1-D1 = molecular target: ScBem1-D1
Summary of the method: as §1

ScBzz1-D1 = molecular target: ScBzz1-D1
Summary of the method: as §1

ScBzz1-D2 = molecular target: ScBzz1-D2
Summary of the method: as §1

ScCyk3 = molecular target: ScCyk3
Summary of the method: as §1

ScFus1 = molecular target: ScFus1
Summary of the method: as §1

ScHof1 = molecular target: ScHof1
Summary of the method: as §1

ScHse1 = molecular target: ScHse1
Summary of the method: as §1

ScLsb1 = molecular target: ScLsb1
Summary of the method: as §1

ScLsb2 = molecular target: ScLsb2
Summary of the method: as §1

ScLsb3 = molecular target: ScLsb3
Summary of the method: as §1

ScLsb4 = molecular target: ScLsb4
Summary of the method: as §1

ScMyo3 = molecular target: ScMyo3
Summary of the method: as §1

ScMyo5 = molecular target: ScMyo5
Summary of the method: as §1

ScNbp2 = molecular target: ScNbp2
Summary of the method: as §1

ScPex13 = molecular target: ScPex13
Summary of the method: as §1

ScRvs167 = molecular target: ScRvs167
Summary of the method: as §1

ScSho1 = molecular target: ScSho1
Summary of the method: as §1

ScSla1-D1-D2 = molecular target: ScSla1-D1-D2
Summary of the method: as §1

ScSla1-D3 = molecular target: ScSla1-D3
Summary of the method: as §1

SpAbp1-D1 = molecular target: SpAbp1-D1
Summary of the method: as §1

SpBbc1 = molecular target: SpBbc1
Summary of the method: as §1

SpBzz1-D1 = molecular target: SpBzz1-D1
Summary of the method: as §1

SpBzz1-D2 = molecular target: SpBzz1-D2
Summary of the method: as §1

SpCyk3 = molecular target: SpCyk3
Summary of the method: as §1

SpHof1 = molecular target: SpHof1
Summary of the method: as §1

SpHof1-2 = molecular target: SpHof1-2
Summary of the method: as §1

SpHof1-3 = molecular target: SpHof1-3
Summary of the method: as §1

SpHse1 = molecular target: SpHse1
Summary of the method: as §1

SpLsb1 = molecular target: SpLsb1
Summary of the method: as §1

SpLsb4 = molecular target: SpLsb4
Summary of the method: as §1

SpMyo1 = molecular target: SpMyo1
Summary of the method: as §1

SpNbp2 = molecular target: SpNbp2
Summary of the method: as §1

SpPex13 = molecular target: SpPex13
Summary of the method: as §1

SpRvs167 = molecular target: SpRvs167
Summary of the method: as §1

SpSla1-D1-D2 = molecular target: SpSla1-D1-D2
Summary of the method: as §1

SpSla1-D3 = molecular target: SpSla1-D3
Summary of the method: as §1

B1: unnamed (peptide)
chain: DLFKPLPEPPTELGR
SPOT peptide array binding signal intensity (AgAbp1): 2.5 | SPOT peptide array binding signal intensity (AgBbc1): ≤ 0 | SPOT peptide array binding signal intensity (AgBem1-D1): ≤ 0 | SPOT peptide array binding signal intensity (AgBzz1-D1): 22 | SPOT peptide array binding signal intensity (AgBzz1-D2): ≤ 0 | SPOT peptide array binding signal intensity (AgCyk3): 1 | SPOT peptide array binding signal intensity (AgFus1): 1 | SPOT peptide array binding signal intensity (AgHof1): ≤ 0 | SPOT peptide array binding signal intensity (AgHse1): 27 | SPOT peptide array binding signal intensity (AgLsb1): ≤ 0 | SPOT peptide array binding signal intensity (AgLsb4): 5 | SPOT peptide array binding signal intensity (AgMyo5): ≤ 0 | SPOT peptide array binding signal intensity (AgNbp2): ≤ 0 | SPOT peptide array binding signal intensity (AgRvs167): 0.333 | SPOT peptide array binding signal intensity (AgSho1): 1410 | SPOT peptide array binding signal intensity (AgSla1-D1-D2): ≤ 0 | SPOT peptide array binding signal intensity (AgSla1-D3): ≤ 0 | SPOT peptide array binding signal intensity (CaAbp1-D1): ≤ 0 | SPOT peptide array binding signal intensity (CaAbp1-D2): ≤ 0 | SPOT peptide array binding signal intensity (CaBbc1): ≤ 0 | SPOT peptide array binding signal intensity (CaBem1-D1): ≤ 0 | SPOT peptide array binding signal intensity (CaBzz1-D1): ≤ 0 | SPOT peptide array binding signal intensity (CaBzz1-D2): ≤ 0 | SPOT peptide array binding signal intensity (CaCyk3): ≤ 0 | SPOT peptide array binding signal intensity (CaFus1): 7 | SPOT peptide array binding signal intensity (CaHof1): 1 | SPOT peptide array binding signal intensity (CaHse1): 16 | SPOT peptide array binding signal intensity (CaLsb1): ≤ 0 | SPOT peptide array binding signal intensity (CaLsb4): ≤ 0 | SPOT peptide array binding signal intensity (CaMyo5): ≤ 0 | SPOT peptide array binding signal intensity (CaNbp2): ≤ 0 | SPOT peptide array binding signal intensity (CaRvs167): 6.67 | SPOT peptide array binding signal intensity (CaRvs167-3): ≤ 0 | SPOT peptide array binding signal intensity (CaSho1): 2540 | SPOT peptide array binding signal intensity (CaSla1-D1-D2): ≤ 0 | SPOT peptide array binding signal intensity (CaSla1-D3): ≤ 0 | SPOT peptide array binding signal intensity (ScAbp1): ≤ 0 | SPOT peptide array binding signal intensity (ScBbc1): ≤ 0 | SPOT peptide array binding signal intensity (ScBem1-D1): ≤ 0 | SPOT peptide array binding signal intensity (ScBzz1-D1): 1 | SPOT peptide array binding signal intensity (ScBzz1-D2): ≤ 0 | SPOT peptide array binding signal intensity (ScCyk3): ≤ 0 | SPOT peptide array binding signal intensity (ScFus1): ≤ 0 | SPOT peptide array binding signal intensity (ScHof1): 1 | SPOT peptide array binding signal intensity (ScHse1): ≤ 0 | SPOT peptide array binding signal intensity (ScLsb1): ≤ 0 | SPOT peptide array binding signal intensity (ScLsb2): ≤ 0 | SPOT peptide array binding signal intensity (ScLsb3): ≤ 0 | SPOT peptide array binding signal intensity (ScLsb4): 10 | SPOT peptide array binding signal intensity (ScMyo3): ≤ 0 | SPOT peptide array binding signal intensity (ScMyo5): ≤ 0 | SPOT peptide array binding signal intensity (ScNbp2): ≤ 0 | SPOT peptide array binding signal intensity (ScPex13): 1030 | SPOT peptide array binding signal intensity (ScRvs167): ≤ 0 | SPOT peptide array binding signal intensity (ScSho1): 5560 | SPOT peptide array binding signal intensity (ScSla1-D1-D2): ≤ 0 | SPOT peptide array binding signal intensity (ScSla1-D3): 3 | SPOT peptide array binding signal intensity (SpAbp1-D1): ≤ 0 | SPOT peptide array binding signal intensity (SpBbc1): ≤ 0 | SPOT peptide array binding signal intensity (SpBzz1-D1): ≤ 0 | SPOT peptide array binding signal intensity (SpBzz1-D2): ≤ 0 | SPOT peptide array binding signal intensity (SpCyk3): 1.5 | SPOT peptide array binding signal intensity (SpHof1): 1460 | SPOT peptide array binding signal intensity (SpHof1-2): 1970 | SPOT peptide array binding signal intensity (SpHof1-3): 734 | SPOT peptide array binding signal intensity (SpHse1): 0.75 | SPOT peptide array binding signal intensity (SpLsb1): ≤ 0 | SPOT peptide array binding signal intensity (SpLsb4): ≤ 0 | SPOT peptide array binding signal intensity (SpMyo1): ≤ 0 | SPOT peptide array binding signal intensity (SpNbp2): ≤ 0 | SPOT peptide array binding signal intensity (SpPex13): 3 | SPOT peptide array binding signal intensity (SpRvs167): 5.67 | SPOT peptide array binding signal intensity (SpSla1-D1-D2): ≤ 0 | SPOT peptide array binding signal intensity (SpSla1-D3): ≤ 0
